Assay outcomes (PubChem BioAssay)
An excerpt weighted towards active compounds, which were near 3% of everything screened.
esBAF inh – inhibitors of esBAF chromatin remodeling in mouse ES cells; AID 602393; reporter increase, % at 12.5 µM; hit rate 2% among 350,000; Bmi1-luciferase knock-in reporter, 24 h; 100% = twice the neutral-well signal; in the data active means activation above about 40%;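 further: 0% = median of the plate's neutral control wells and 100% = double that signal; a rise in the Bmi1 reporter signal indicates esBAF inhibition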
Vif imaging – inhibitors of HIV Vif. AID 602346. hit rate 0.35% among 340,000. HEK293T cells, Vif self-association by quenched fluorescence, imaging, 24 h. inhibition, % at 7.49 µM; in the data active means inhibition above about 50%, passing the limit was not always enough
PfHsp90 set2 – inhibits growth of yeast expressing Plasmodium falciparum Hsp90. S. cerevisiae expressing PfHsp90, BacTiter-Glo ATP, 48 h; yeast lacking PDR1 and PDR3 efflux regulators. inhibition, % at 9.4 µM. hit rate 0.32% among 310,000. AID 504621;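 active means every replicate shows inhibition above about 80%, whatever the replicate mean, limit read from the data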;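 further: 0% = DMSO neutral controls and 100% = 20 µM radicicol positive controls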
Wnt bcat act – activates Wnt/beta-catenin signaling in a reporter cell assay; activation, % at 9.35 µM; activator, plate reader; hit rate 1.2% among 300,000; in the data active means activation above about 30%, passing the limit was not always enough;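 further: 0% = neutral control wells and 100% = positive control wells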
Glyco luc inh – blocks N-linked glycosylation in D54 reporter cells; D54 ERlucT glycosylation luciferase reporter, 24 h; percent of 100 nM tunicamycin response; reporter increase, % at 12.5 µM; hit rate 0.23% among 360,000; AID 588692;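 active means mean luciferase reporter signal, scaled so untreated is 0 and the glycosylation-blocking control 100, at or above a set limit in every replicate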;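 further: luciferase carries N-glycosylation sites so blocking glycosylation raises the light; 0% = median of neutral control wells and 100% = median of 100 nM tunicamycin wells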
MITF act – increases MITF-driven TRPM1 promoter luciferase signal | SK-MEL-5 TRPM1-promoter luciferase, 24 h; % of positive control, neutral wells = 0 | activation, % at 12.5 µM | hit rate 0.75% among 300,000;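 active means mean activation of at least 80% with every replicate also reaching 80%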;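 further: 0% = neutral control wells and 100% = parthenolide positive control wells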
* marks the source's active call; other numbers are inactive results; i = inactive; ? = inconclusive; . = no result shown; + = active, no number.

SMILES	esBAF inh	Vif imaging	PfHsp90 set2	Wnt bcat act	Glyco luc inh	MITF act
CCCc1cc(=O)n2[nH]cc(-c3ccc(Cl)cc3)c2n1	0	-3	1	-3	4	.
O=[N+]([O-])c1ccc(-c2cn(-c3ccccc3)c(=S)[nH]2)cc1	.	4	-1	49*	2	14
O=C(C[C@H]1CC[C@H]2[C@@H](COC[C@@H](O)CN2Cc2cc(F)cc(F)c2)O1)NCc1cccc(F)c1	-6	.	.	.	.	.
O=C(CSc1nccc(=O)[nH]1)Nc1ccc(F)c([N+](=O)[O-])c1	.	-2	14	-1	1	15
Cc1cc(C)nc(N/N=C/c2cc3c(cc2[N+](=O)[O-])OCO3)n1	.	16	17	56*	-1	-10
Cc1cccc2sc(NC(=O)c3ccc(Cl)s3)nc12	?	-20	6	-2	1	21
Cc1cc(OCCN2CCOCC2)ccc1Cl	43*	-3	-6	11	2	71
Cc1ccc(/C(N)=N/OC(=O)c2cccs2)cc1	-4	16	0	54*	-14	17
N#Cc1ccc(OCC(=O)N/N=C2/CC(c3ccccc3)Oc3ccccc32)cc1 (stereo unspecified)	.	-9	20	-2	-3	-5
Cc1cccnc1NC(=O)c1ccc2c(c1)OCCO2	.	13	12	-2	0	38
CCOC(=O)C1CCN(C2CC(=O)N(c3ccc(OCC)cc3)C2=O)CC1 (stereo unspecified)	-6	.	-54	.	-1	-2
Cc1ccc(-n2c(C)cc(/C=N/Nc3ccc([N+](=O)[O-])cn3)c2C)cc1	.	.	-16	.	-5	-4
CC(C)CN(CCOc1cccc(N2C(=O)C3=C(CCCC3)C2=O)c1)CC(C)C	.	-2	5	42*	-3	-16
CN(C)CCCNC(=O)[C@@H]1[C@@H](CO)[C@@H]2Cn3c(ccc(-c4ccncc4)c3=O)[C@H]1N2C(=O)CC1CC1	8	.	.	.	.	.
CCC(CO)Oc1cc(NCc2ccc(O)cc2)c2ncn(C(C)C)c2c1 (stereo unspecified)	-4	2	-11	-1	2	11
CC(Oc1ccccc1)C(=O)N=C1SC2CS(=O)(=O)CC2N1CCc1ccccc1 (stereo unspecified)	-4	17	-45	2	0	-2
COc1cccc(NC(=O)c2ccccc2)c1	35	-5	3	26	-1	104*
Cc1ccc(C(=O)CC(=O)c2ccccc2C)c(O)c1	62*	-4	-1	12	-3	-9
Cc1ccc(C)c(NC(=O)CSc2nccn2Cc2ccco2)c1	56*	-8	9	7	0	31
CC(C)N1C(=O)CC(Nc2ccc(N3CCOCC3)cc2)C1=O (stereo unspecified)	29	-12	.	-2	4	.
O=C(Nc1ccc2c(c1)CCC2)c1c(F)cccc1Cl	.	5	20	17	2	88*
COc1ccc(NC(=O)CSc2ccccc2)c([N+](=O)[O-])c1	57*	22	2	4	0	?
Cc1cc(=O)oc2cc(NC(=O)c3ccccc3C(=O)O)ccc12	-5	-4	3	0	2	2
Oc1ccc(C2C(c3ccccc3)=NN=C(c3ccccc3F)N2O)c(O)c1 (stereo unspecified)	.	2	23	.	-4	-1
COC(=O)c1cc(C)sc1NC(=O)CN1CCN(C(=O)c2ccco2)CC1	-2	-5	0	-2	0	-11
SMILES	esBAF inh	Vif imaging	PfHsp90 set2	Wnt bcat act	Glyco luc inh	MITF act
N/C(=N\OC(=O)c1ccc(Cl)cc1[N+](=O)[O-])c1cccnc1	.	-6	-18	37*	0	.
COc1ccc(C(=O)NC(=S)NC(C)(C)C)cc1Br	59*	-11	6	1	1	48
Cc1cc(C)cc(C(=O)Nc2nc3ccccc3[nH]2)c1	80*	-4	-16	14	2	49
CCC(C)NC(=O)c1cc(-c2ccc(OC)cc2)on1 (stereo unspecified)	-11	-4	.	.	-3	101*
COc1ccc(C(=O)/C=C/c2ccccc2)c(O)c1	27	-2	23	0	19	.
O=C(Nc1ccc2c(c1)CCC2)c1ccc(Cl)nc1	82*	-6	18	11	-5	20
COc1ccccc1C(=O)Nc1ccc2c(c1)C(=O)N(C)C[C@H](OC)[C@@H](C)CN(C(C)=O)[C@H](C)CO2	-6	.	.	.	.	.
NC(=Nc1nc(-c2ccccn2)cc2ccccc12)c1ccccn1	.	-10	142*	-4	-8	-62
CC(=O)c1sc(NC(=O)c2oc3ccc(F)cc3c2C)nc1C	50*	-10	-6	39*	-2	66
COc1ccc(-c2c(C)nn(-c3ccccc3)c2N)cc1	63*	41	.	13	0	103*
Cc1ccc(NC(=O)N2CCc3ccccc3C2)cc1C	61*	-4	32	?	1	95*
CCOc1ccccc1NC(=O)n1ncc2c(C)cccc21	13	22	-40	3	0	7
O=C(C[C@@H]1CC[C@H](NC(=O)CCN2CCCCC2)[C@@H](CO)O1)NCc1ccc(Cl)c(Cl)c1	1	.	.	.	.	.
Cc1cccc(NC2SC(=O)N(c3ccccc3)C2=O)c1 (stereo unspecified)	55*	6	-11	.	0	0
C(#CC1CCCCC1)c1ccc2c(c1)COc1c3ccccc3nn1-2	?	-1	-4	35*	-7	.
O=S(=O)(c1cccs1)N1CCN(Cc2nc3ccccc3s2)CC1	-4	-2	.	36*	-6	.
Cc1ccc(NC(=O)c2csc(-c3ccccc3)c2C)cc1	-64	-2	-1	-26	-20	-18
